KCNQ2 block – rat KCNQ2 potassium channel inhibitors, primary screen, cell-based, CHO-K1, FluxOR thallium flux, B-score; hit rate 1.1% among 310,000; Potassium voltage-gated channel subfamily KQT member 2 (Rattus norvegicus), O88943; 20 min; hits give low values; B-score at 10 µM;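 active = fluorescence ratio B-score at most minus 3 library SDs, with starting brightness B-score within 2 library SDs, cut at about -5.5 in these data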
KCNQ2 pot – potentiators of rat KCNQ2 potassium channel; Potassium voltage-gated channel subfamily KQT member 2 (Rattus norvegicus), O88943; CHO-K1 KCNQ2, FluxOR thallium flux fluorescence; hits give high values; AID 2239, 2010; B-score at 10 µM; hit rate 0.54% among 310,000;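 active = fluorescence ratio B-score at least 3 SD of library B-scores, with initial fluorescence B-score within 3 of them, cut at about 5.3 in these data; same plate scores as AID 2156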;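 note: B-score of peak minus minimum over baseline fluorescence ratio after K+ and Tl+ stimulus; positive B-score means potentiation of KCNQ2 with more thallium influx and brighter signal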
Kir21 confirm – mouse Kir2.1 channel blockers, retest, confirmation, cell-based, FluxOR thallium flux, duplicate. shares compounds with KCNQ2 pot. Kir2.1-expressing cells, FluxOR thallium flux fluorescence; hits give low values. Tl flux remaining, % of negative control (hits give low values), % at 10 µM. hit rate 41% among 2,300. AID 2032, 2009;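 active = Primary-screen hit whose thallium flux fell at least 3 control SD below untreated wells in both duplicates, with normal baseline fluorescence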;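 note: 0% = blank wells without stimulus and 100% = stimulated no-compound controls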
Target sequence (P35561 whole entry, looked up): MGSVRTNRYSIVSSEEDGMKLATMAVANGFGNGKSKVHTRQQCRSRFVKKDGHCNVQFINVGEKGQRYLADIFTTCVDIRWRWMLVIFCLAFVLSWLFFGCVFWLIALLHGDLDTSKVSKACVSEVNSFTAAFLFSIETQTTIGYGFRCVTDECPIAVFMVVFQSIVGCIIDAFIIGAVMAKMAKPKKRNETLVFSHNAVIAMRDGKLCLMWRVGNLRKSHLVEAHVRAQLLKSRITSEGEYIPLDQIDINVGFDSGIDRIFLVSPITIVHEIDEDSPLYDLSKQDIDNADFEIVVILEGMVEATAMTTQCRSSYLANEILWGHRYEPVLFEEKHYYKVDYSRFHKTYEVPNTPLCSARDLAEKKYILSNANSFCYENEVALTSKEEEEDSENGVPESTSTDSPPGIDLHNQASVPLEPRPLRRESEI
HEK293 Tl flux – parental HEK293 activity in Kir2.1 inhibitor counter-screen | parental HEK293 cells, FluxOR thallium flux fluorescence; 0% = unstimulated blank wells | FluxOR signal as % of negative control (100 = no effect), % at 10 µM | shares compounds with KCNQ2 pot | AID 2105 | hit rate 19% among 2,300;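 active = dye signal at least 3 control SD above or below untreated wells in both duplicates, raw fluorescence within 3, either direction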;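 note: percent is based on the flux ratio of peak minus minimum fluorescence over baseline F0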
CHO-K1 ctr – nonspecific thallium flux increase in parental CHO-K1, confirmation, counter-screen for KCNQ2 potentiator project, cell-based, FluxOR thallium flux, duplicate; shares compounds with KCNQ2 pot; parental CHO-K1 cells, FluxOR thallium flux fluorescence; zero = vehicle mean+3SD, 100% = vehicle-minus-blank window; activity increase over 3SD of controls, % at 10 µM; hit rate 43% among 1,200; AID 2282, 2010;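 active = signal rise of at least 3 SD above the untreated control mean, in both duplicate wells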;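 note: counter screen of KCNQ2 potentiator hits so any rise reflects channel-independent effects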
KCNQ1 sel pot – human KCNQ1 channel potentiation off-target, confirmation, selectivity assay for KCNQ2 potentiator project, cell-based, CHO, FluxOR thallium flux. AID 2283, 2010. shares compounds with KCNQ2 pot. hit rate 28% among 1,200. CHO KCNQ1 stable, FluxOR thallium flux fluorescence; beyond 3SD, as % of vehicle-control signal. activation over 3SD threshold, % at 10 µM;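 active = fluorescence ratio rise of at least 3 SD of vehicle wells above their mean, in both replicate wells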;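 note: 0% = vehicle mean plus 3 SD and 100% = vehicle minus unstimulated blank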
KCNQ2 pot conf – rat KCNQ2 channel potentiators, confirmation, cell-based, CHO, FluxOR thallium flux, duplicate; CHO-KCNQ2 cells, FluxOR thallium flux fluorescence; hit rate 68% among 1,200; potentiation, less the hit threshold, % at 10 µM; shares compounds with KCNQ2 pot;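 active = fluorescence ratio rising 3 SD or more over the vehicle control mean in both replicates, plus primary screen hit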;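 note: peak minus minimum thallium fluorescence divided by baseline after K/Tl stimulus; 0% = vehicle mean plus 3 SD and 100% = vehicle minus unstimulated blank difference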
Kir21 spec – mouse Kir2.1 channel activation off-target, confirmation, selectivity assay for KCNQ2 potentiator project, cell-based, HEK293, FluxOR thallium flux; shares compounds with KCNQ2 pot; HEK293 Kir2.1, FluxOR thallium flux fluorescence; activity over 3SD threshold, % at 10 µM; hit rate 2% among 1,200; AID 2345, 2010;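 active = fluorescence ratio rise of at least 3 SD above the vehicle-control mean, seen in both replicates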;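 note: 0% = vehicle mean plus 3 SD and 100% = vehicle minus no-stimulus blank window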
KCNQ2 W236L pot – potentiators of retigabine-insensitive KCNQ2 W236L, mechanism study for KCNQ2 potentiator project, cell-based, rat KCNQ2 W236L, CHO, automated patch clamp | current increase over 3SD of negative controls (%), hits give high values, % at 25 µM | shares compounds with KCNQ2 pot | automated patch clamp current | AID 2558, 2010 | hit rate 10% among 940;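 active = current increase at least 3 SD of the untreated controls above them in both duplicate recordings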
* marks the source's active call; other numbers are inactive results; i = inactive; x = no result given. Most compounds without a hit are left out; they make up all but 1.6% or so of the library.

SMILES | KCNQ2 block | KCNQ2 pot | Kir21 confirm | HEK293 Tl flux | others
CCn1nc(/C=C/c2ccccc2)nc2c(=O)n(C)c(=O)nc1-2 | i | 7.9* | i | i | CHO-K1 ctr=5.3*;KCNQ1 sel pot=-4;KCNQ2 pot conf=3.5*;Kir21 spec=-22;KCNQ2 W236L pot=i
O=C(CCc1ccc(O)cc1)N1C[C@H]2C[C@@H](C1)c1cccc(=O)n1C2 | i | 0.54 | x | x
COc1ccc(CNCCc2ccc3c(c2)OCO3)cc1Br | i | x | 16%* | i
CC(NCc1ccc(Cl)c(Cl)c1)C(O)c1ccccc1 (centres undefined) | i | x | x | x
CC(=O)OC(C)(C)/C=C/C(=O)C(C)(O)C1[C@H](O)C[C@@]2(C)C3CC=C4C(CC[C@@H](O)C4(C)C)[C@]3(CO)C(=O)C[C@]12C (some centres undefined) | i | 7.1* | i | i | CHO-K1 ctr=-10;KCNQ1 sel pot=-22;KCNQ2 pot conf=9.0*;Kir21 spec=-38;KCNQ2 W236L pot=i
O=[N+]([O-])c1ccccc1-c1cc(-c2ccccc2)cc(-c2ccccc2)[n+]1Cc1ccccc1Cl | -7.4* | -7.4 | 22%* | i
C[C@H]1CC[C@H]2NCCN[C@H]2C1 | i | x | x | x
Cc1cc(O)c2c3c(c(=O)oc2c1)CCC(C)C3 (centres undefined) | i | x | x | x
c1ccc2c(CN3CCCCC3)c[nH]c2c1 | i | x | x | x
COc1ccccc1-n1c(O)c(/C=N/N2CCCCC2)c(=O)n(-c2ccccc2OC)c1=S | i | 0.69 | x | x
Cc1nc2ccccc2c(=O)n1-c1ccccc1[N+](=O)[O-] | i | 1.1 | x | x
C[n+]1c(-c2ccccc2)cc(CCCCc2cc(-c3ccccc3)[n+](C)c(-c3ccccc3)c2)cc1-c1ccccc1 | i | x | x | x
CCCCn1c(=O)c(C(=O)Nc2ccsc2C(=O)OC)c(O)c2ccccc21 | i | x | x | x
Oc1cc(Cl)ccc1Oc1ccc(Cl)cc1Cl | i | x | x | x
Cc1ccc(CN2CCN(Cc3ccccc3F)CC2)cc1 | i | 0.52 | 42%* | i
CCOc1ccc(-c2cc(C)[n+](CCO)c(-c3ccc(OCC)cc3)c2)cc1 | i | 0.49 | x | x
Fc1ccc(C(OCCN2CCCC2)c2ccc(Br)cc2)cc1 (centres undefined) | i | x | 45%* | i
C=CC[N+]1(C)CC[C@]23c4c5ccc(O)c4O[C@H]2C(=O)CC[C@@]3(O)[C@H]1C5 (some centres undefined) | i | x | x | x
O=C(CCc1nnc2ccc(NCc3ccccc3Cl)nn12)N1CCC2(CC1)OCCO2 | i | x | x | x
CNCC(O)c1cccc(OC(=O)c2ccccc2C)c1 (centres undefined) | i | 0.15 | x | x
O=C(N/N=C/c1c(O)n(-c2cccc3ccccc23)c(=O)[nH]c1=O)c1ccncc1 | i | x | x | x
COc1ccc(-n2c(/C=C/c3ccc(O)cc3)nc3ccccc3c2=O)cc1 | i | x | x | x
Clc1ccc(CNCCc2ccc3c(c2)OCO3)cc1 | i | x | 28%* | i
COc1ccc(-n2c(-c3ccccc3Br)nc3ccccc3c2=O)cc1 | i | x | x | x
COc1ccc(CC(C)Nc2cccc(F)c2)cc1 (centres undefined) | i | 0.62 | x | x
SMILES | KCNQ2 block | KCNQ2 pot | Kir21 confirm | HEK293 Tl flux | others
Cc1ccc(C[n+]2c(-c3ccc(C)cc3)cc(-c3ccc(C)cc3)cc2-c2ccc(C)cc2)cc1 | i | x | 12%* | i
COc1ccc(CCNCc2c(OC)ccc3ccccc23)cc1 | i | x | 28%* | i
CCOc1cccc(CNCCc2c(C)[nH]c3ccc(OC(F)(F)F)cc23)c1O | i | x | 22%* | i
C=C(CO)CC1CC(O)[C@]2(C)OC3CC4OC5C[C@]6(C)O[C@]7(C)CCC8OC9C[C@]%10(C)OC%11C(C)=CC(=O)OC%11CC%10OC9C[C@@H](C)C8OC7CC6O[C@]5(C)C/C=C\C4OC3CC2O1 (some centres undefined) | i | 0.1 | x | x
COc1ccc(-c2cc(=O)oc3c(C)c(OC(C)C(=O)N4C[C@H]5C[C@@H](C4)c4cccc(=O)n4C5)ccc23)cc1 (some centres undefined) | i | x | x | x
CC1=C2C(=O)C3C(CC=C4CC(O)CCC43C)C2CCC12OC1CC(C)CNC1C2C (centres undefined) | i | 0.37 | x | x
COc1ccc(Cc2nccc3cc(OC)c(OC)cc23)cc1OC | i | x | 43%* | i
O=C(c1ccc(F)cc1)C(Cc1ccccc1)N1CCCCC1 (centres undefined) | i | 0.07 | x | x
COc1ccc(/C=N\N=C(N)N)cc1 | i | 1.1 | x | x
Cc1nc2ccccc2c(=O)n1-c1ccc(Br)cn1 | i | x | x | x
CC/C(=C\C=C\[C@@H]1C=C[C@@H]2CCC[C@H]2[C@@H]1C(=O)c1ccc[nH]1)[C@@H]1O[C@@H]([C@@H](C)C(=O)O)CC[C@@H]1C | i | 28* | x | x | CHO-K1 ctr=-14;KCNQ1 sel pot=-19;KCNQ2 pot conf=74*;Kir21 spec=-48;KCNQ2 W236L pot=i

Compound activity as filed in PubChem BioAssay.
